In all, about 5,500 compounds went through this assay and about 2,000 (36%) were called active. Inconclusive results (about 18%) are left out. No stated cut-off is given here; in the data, active means normalized growth mostly below about 0.91 (no sharp cut-off); inconclusive means no clear call, values can overlap the other calls; inactive means mostly above about 0.92. The list shows a part of the results.
Assay: chemical genetic growth profiling, strain panel (AID 1159580);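 further: tested at 20 µM; growth read once vehicle control cultures reached saturation at 30 °C; 1 = growth at the plate median or of vehicle wells; lower values mean less growth of the strain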
Settings: growth OD
[1] = S. cerevisiae deletion strains, locus YDL101C, strain DUN1, hits give low values
[2] = S. cerevisiae deletion strains, locus YHR030C, strain SLT2, hits give low values

Measured: normalized growth

CC12NC(=O)NC1(C)NC(=O)N2 (configuration not stated)
inactive: S. cerevisiae deletion strains, locus YAL013W, strain DEP1, hits give low values 1.04 | S. cerevisiae deletion strains, locus YBR229C, strain ROT2, hits give low values 1.01 | S. cerevisiae deletion strains, locus YCL061C, strain MRC1, hits give low values 1 | [1] 1.01 | S. cerevisiae deletion strains, locus YDL134C, strain PPH21, hits give low values 1.02 | S. cerevisiae deletion strains, locus YDR150W, strain NUM1, hits give low values 0.997 | S. cerevisiae deletion strains, locus YEL061C, strain CIN8, hits give low values 1.03 | S. cerevisiae deletion strains, locus YGR078C, strain PAC10, hits give low values 1.02 | S. cerevisiae deletion strains, locus YGR229C, strain SMI1, hits give low values 1.01 | [2] 1.07 | S. cerevisiae deletion strains, locus YHR087W, strain rtc3, hits give low values 1.01 | S. cerevisiae deletion strains, locus YJR043C, strain POL32, hits give low values 1.01 | S. cerevisiae deletion strains, locus YJR075W, strain HOC1, hits give low values 1.02 | S. cerevisiae deletion strains, locus YKL190W, strain CNB1, hits give low values 1.03 | S. cerevisiae deletion strains, locus YLR039C, strain RIC1, hits give low values 1.06 | S. cerevisiae deletion strains, locus YLR058C, strain SHM2 (second series), hits give low values 1.02 | S. cerevisiae deletion strains, locus YLR085C, strain ARP6, hits give low values 1.05 | S. cerevisiae deletion strains, locus YLR262C, strain YPT6, hits give low values 1.04 | S. cerevisiae deletion strains, locus YML094W, strain GIM5, hits give low values 1.04 | S. cerevisiae deletion strains, locus YMR219W, strain ESC1, hits give low values 1.01 | S. cerevisiae deletion strains, locus YMR263W, strain SAP30, hits give low values 1.01 | S. cerevisiae deletion strains, locus YMR307W, strain GAS1, hits give low values 1.11 | S. cerevisiae deletion strains, locus YNL153C, strain GIM3, hits give low values 1 | S. cerevisiae deletion strains, locus YNL298W, strain CLA4 (second series), hits give low values 1.05 | S. cerevisiae deletion strains, locus YNL322C, strain KRE1, hits give low values 1.01 | S. cerevisiae deletion strains, locus YNR030W, strain Alg12, hits give low values 1.02 | S. cerevisiae deletion strains, locus YOL006C, strain TOP1, hits give low values 1.09 | S. cerevisiae deletion strains, locus YPL055C, strain LGE1, hits give low values 1.04 | S. cerevisiae deletion strains, locus YPL241C, strain CIN2, hits give low values 1.05 | S. cerevisiae deletion strains, locus YPR135W, strain CTF4, hits give low values 1.02 | S. cerevisiae strains, strain wild type, hits give low values 1.01

ClC1=C(C=Nc2ccc(Cl)cc2)CSc2ccc(Cl)cc21
active: [2] 0.74 | S. cerevisiae deletion strains, locus YLR113W, strain HOG1, hits give low values 0.808 | S. cerevisiae deletion strains, locus YPL256C, strain CLN2, hits give low values 0.843
inactive: S. cerevisiae deletion strains, locus YAR019C, strain CDC15, hits give low values 0.941 | S. cerevisiae deletion strains, locus YBL105C, strain PKC1, hits give low values 0.926 | S. cerevisiae deletion strains, locus YBR135W, strain CKS1, hits give low values 0.939 | S. cerevisiae deletion strains, locus YBR136W, strain MEC1, hits give low values 0.926 | S. cerevisiae deletion strains, locus YBR160W, strain CDC28, hits give low values 0.937 | S. cerevisiae deletion strains, locus YDL017W, strain CDC7, hits give low values 0.933 | S. cerevisiae deletion strains, locus YDL028C, strain MPS1, hits give low values 0.912 | [1] 0.945 | S. cerevisiae deletion strains, locus YDL108W, strain KIN28, hits give low values 0.923 | S. cerevisiae deletion strains, locus YDL132W, strain cdc53, hits give low values 0.936 | S. cerevisiae deletion strains, locus YDL214C, strain PRR2, hits give low values 0.896 | S. cerevisiae deletion strains, locus YDR052C, strain DBF4, hits give low values 0.943 | S. cerevisiae deletion strains, locus YDR054C, strain cdc34, hits give low values 0.919 | S. cerevisiae deletion strains, locus YDR226W, strain ADK1, hits give low values 0.914 | S. cerevisiae deletion strains, locus YDR477W, strain SNF1, hits give low values 0.879 | S. cerevisiae deletion strains, locus YER123W, strain YCK3, hits give low values 0.83 | S. cerevisiae deletion strains, locus YER133W, strain GLC7, hits give low values 0.891 | S. cerevisiae deletion strains, locus YFL009W, strain cdc4, hits give low values 0.924 | S. cerevisiae deletion strains, locus YFL029C, strain CAK1, hits give low values 0.928 | S. cerevisiae deletion strains, locus YFR003C, strain YPI1, hits give low values 0.94 | S. cerevisiae deletion strains, locus YFR019W, strain FAB1, hits give low values 0.909 | S. cerevisiae deletion strains, locus YFR028C, strain CDC14, hits give low values 0.935 | S. cerevisiae deletion strains, locus YGR040W, strain KSS1, hits give low values 0.866 | S. cerevisiae deletion strains, locus YGR052W, strain FMP48, hits give low values 0.905 | S. cerevisiae deletion strains, locus YGR092W, strain DBF2, hits give low values 0.796 | S. cerevisiae deletion strains, locus YHR079C, strain IRE1, hits give low values 0.862 | S. cerevisiae deletion strains, locus YHR082C, strain KSP1, hits give low values 0.816 | S. cerevisiae deletion strains, locus YHR205W, strain SCH9, hits give low values 0.812 | S. cerevisiae deletion strains, locus YIL147C, strain SLN1, hits give low values 0.926 | S. cerevisiae deletion strains, locus YJL095W, strain BCK1, hits give low values 0.881 | S. cerevisiae deletion strains, locus YJL128C, strain PBS2, hits give low values 0.903 | S. cerevisiae deletion strains, locus YJL157C, strain FAR1, hits give low values 0.886 | S. cerevisiae deletion strains, locus YJR016C, strain ILV3, hits give low values 0.936 | S. cerevisiae deletion strains, locus YJR066W, strain TOR1 (second series), hits give low values 0.91 | S. cerevisiae deletion strains, locus YJR066W, strain TOR1, hits give low values 0.815 | S. cerevisiae deletion strains, locus YKL048C, strain ELM1, hits give low values 0.941 | S. cerevisiae deletion strains, locus YKL067W, strain YNK1, hits give low values 0.902 | S. cerevisiae deletion strains, locus YKL101W, strain HSL1, hits give low values 0.893 | S. cerevisiae deletion strains, locus YKL193C, strain SDS22, hits give low values 0.932 | S. cerevisiae deletion strains, locus YKL203C, strain TOR2, hits give low values 0.884 | S. cerevisiae deletion strains, locus YLR133W, strain CKI1, hits give low values 0.869 | S. cerevisiae deletion strains, locus YLR403W, strain SFP1, hits give low values 0.836 | S. cerevisiae deletion strains, locus YML070W, strain DAK1, hits give low values 0.89 | S. cerevisiae deletion strains, locus YMR001C, strain CDC5, hits give low values 0.927 | S. cerevisiae deletion strains, locus YMR205C, strain PFK2 (second series), hits give low values 0.904 | S. cerevisiae deletion strains, locus YMR277W, strain FCP1, hits give low values 0.933 | S. cerevisiae deletion strains, locus YNL006W, strain LST8, hits give low values 0.928 | S. cerevisiae deletion strains, locus YNL020C, strain ARK1, hits give low values 0.883 | S. cerevisiae deletion strains, locus YNL161W, strain CBK1, hits give low values 0.929 | S. cerevisiae deletion strains, locus YNL183C, strain NPR1, hits give low values 0.841 | S. cerevisiae deletion strains, locus YNL207W, strain RIO2, hits give low values 0.926 | S. cerevisiae deletion strains, locus YNL222W, strain SSU72, hits give low values 0.947 | S. cerevisiae deletion strains, locus YNL307C, strain MCK1 (second series), hits give low values 0.861 | S. cerevisiae deletion strains, locus YOL078W, strain AVO1, hits give low values 0.937 | S. cerevisiae deletion strains, locus YOL136C, strain PFK27, hits give low values 0.886 | S. cerevisiae deletion strains, locus YOR061W, strain CKA2, hits give low values 0.843 | S. cerevisiae deletion strains, locus YOR119C, strain RIO1, hits give low values 0.848 | S. cerevisiae deletion strains, locus YOR231W, strain MKK1, hits give low values 0.924 | S. cerevisiae deletion strains, locus YOR329C, strain SCD5, hits give low values 0.93 | S. cerevisiae deletion strains, locus YPL031C, strain PHO85, hits give low values 0.87 | S. cerevisiae deletion strains, locus YPL153C, strain RAD53, hits give low values 0.904 | S. cerevisiae deletion strains, locus YPL204W, strain HRR25, hits give low values 0.893 | S. cerevisiae deletion strains, locus YPL209C, strain IPL1, hits give low values 0.932 | S. cerevisiae deletion strains, locus YPR025C, strain CCL1, hits give low values 0.935 | S. cerevisiae deletion strains, locus YPR106W, strain ISR1, hits give low values 0.922 | S. cerevisiae deletion strains, locus YPR111W, strain DBF20, hits give low values 0.923 | S. cerevisiae deletion strains, strain NNK1, hits give low values 0.923 | S. cerevisiae deletion strains, strain TSCII, hits give low values 0.93
